# Data from PubChem BioAssay (EPA / NIEHS).
# The source made the active and inactive calls. How the source made its calls: active means hit-call score of the fitted dose curve at least 0.9, where 1 is the maximum; inactive means score below 0.9.
# Columns and labels:
# [1] = ATG_GRE_CIS: Attagene CIS-FACTORIAL HepG2 Assay for human Glucocorticoid Response Elements (GRE) (AID 2282947); settings: HepG2 GRE cis-reporter, Attagene multiplex mRNA; actives raise or lower the signal
# Summary of the method: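 Assay uses human hepatoma HepG2 cells transfected with cis-promoter reporter units, exposed 24 h. mRNA from reporters detected by RT-PCR plus capillary electrophoresis; DMSO serves as negative control and baseline.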
# [2] = ATG_ISRE_CIS: Attagene CIS-FACTORIAL HepG2 Assay for human Interferon Regulatory Factor 1 (IRF1) binding to an Interferon-Stimulated Response Element (ISRE) (AID 2282948); settings: HepG2 ISRE cis-reporter (Attagene), mRNA transcription readout; actives raise or lower the signal
# Summary of the method: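 Transiently transfected HepG2 cells carrying cis-element reporter units, dosed 24 hours. Reporter mRNA quantified by RT-PCR, fluorescent primer extension, HpaI digestion and capillary electrophoresis. Bidirectional fitting relative to DMSO.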
# [3] = ATG_M_32_CIS: Attagene CIS-FACTORIAL HepG2 Assay for M32 Transcription Factor (Internal Marker) (AID 2282949); settings: HepG2 Attagene cis-factorial M32 reporter, mRNA; actives raise or lower the signal;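 further: background control marker of the multiplexed CIS panel rather than a real target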
# Summary of the method: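 Following 24 h chemical exposure of HepG2 cells transiently expressing cis-promoter reporter constructs, reporter transcript levels were determined by RT-PCR with fluorescent labelling and capillary electrophoresis, then fitted bidirectionally against DMSO.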
# [4] = ATG_M_06_CIS: Attagene CIS-FACTORIAL HepG2 Assay for M06 Transcription Factor (Internal Marker) (AID 2282950); settings: HepG2 Attagene CIS-FACTORIAL M06 internal marker reporter; actives raise or lower the signal
# Summary of the method: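 Steps: transfect HepG2 with multiplexed cis-element reporter constructs; dose chemical 24 h; extract RNA with DNase treatment; reverse-transcribe, PCR-amplify, 6-FAM label, HpaI digest; separate fragments by capillary electrophoresis. Activity fitted both directions versus DMSO.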
# [5] = target: Hypoxia-inducible factor 1-alpha (Homo sapiens) (UniProt Q16665); assay: ATG_HIF1a_CIS: Attagene CIS-FACTORIAL HepG2 Assay for human Hypoxia Inducible Factor 1 (HIF1A) (AID 2282951); settings: HepG2 Attagene cis-factorial HIF1a reporter transcription; actives raise or lower the signal
# Summary of the method: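 Measures endogenous transcription-factor activity through cis-regulated reporter mRNA in HepG2. Cells dosed 24 h; transcripts quantified by RT-PCR with 6-FAM-labelled products separated by capillary electrophoresis; DMSO serves as negative control.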
# [6] = target: Hepatocyte nuclear factor 6 (Homo sapiens) (UniProt Q9UBC0); assay: ATG_HNF6_CIS: Attagene CIS-FACTORIAL HepG2 Assay for human Hepatocyte Nuclear Factor 6 (HNF6) (AID 2282952); settings: HepG2 Attagene cis-factorial HNF6 reporter transcription; actives raise or lower the signal
# Summary of the method: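 Multiplexed mRNA reporter assay in transfected HepG2; 24 h dosing; RT-PCR plus capillary electrophoresis fluorescence; DMSO-referenced bidirectional curve fitting.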
# [7] = target: Heat shock factor protein 1 (Homo sapiens) (UniProt Q00613); assay: ATG_HSE_CIS: Attagene CIS-FACTORIAL HepG2 Assay for human Heat Shock Transcription Factor 1 (HSE) (AID 2282953); settings: HepG2 HSE cis-reporter, Attagene RNA transcription; actives raise or lower the signal
# Summary of the method: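 Cells were transfected with cis-element-driven reporter constructs, dosed for 24 h, then total RNA was reverse-transcribed and reporter cDNA amplified, FAM-labelled and digested with HpaI. Fragments were resolved by capillary electrophoresis; gain or loss was fitted against DMSO.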
# [8] = ATG_MRE_CIS: Attagene CIS-FACTORIAL HepG2 Assay for human Metal Responsive Element (MRE) (AID 2282954); settings: HepG2 MRE cis-reporter transcription, Attagene multiplex; actives raise or lower the signal
# Summary of the method: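 After a 24 h chemical exposure, transiently transfected HepG2 cells yield RNA whose reporter sequences are amplified, FAM-labelled and sized by capillary electrophoresis. Curves are fitted bidirectionally relative to DMSO.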
# [9] = ATG_PBREM_CIS: Attagene CIS-FACTORIAL HepG2 Assay for human Phenobarbital-responsive Enhancer Module (PBREM) (AID 2282955); settings: HepG2 PBREM cis-reporter, Attagene multiplexed transcription; actives raise or lower the signal
# Summary of the method: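 Fluorescence of labelled reporter cDNA fragments, resolved by capillary electrophoresis, gives mRNA induction in transfected HepG2 cells treated for 24 h; DMSO serves as negative control and baseline.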
# [10] = target: Paired box protein Pax-6 (Homo sapiens) (UniProt P26367); assay: ATG_Pax6_CIS: Attagene CIS-FACTORIAL HepG2 Assay for human Paired Box 6 (PAX6) (AID 2282956); settings: HepG2 CIS-FACTORIAL PAX6 reporter transcription, RNA readout; actives raise or lower the signal
# Summary of the method: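 HepG2 cells transiently transfected with cis-promoter-driven multiplexed reporter units sensing endogenous transcription factor activity; 24 h chemical exposure. Reporter mRNA quantified by RT-PCR, 6-FAM labelling, HpaI digestion and capillary electrophoresis; bidirectional fit versus DMSO baseline.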
# [11] = ATG_RORE_CIS: Attagene CIS-FACTORIAL HepG2 Assay for human RAR-related Orphan Receptor Element (RORE) (AID 2282959); settings: HepG2 Attagene cis-factorial RORE reporter, mRNA; actives raise or lower the signal
# Summary of the method: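 Cells were HepG2 carrying transfected cis-regulated reporter constructs, dosed for 24 hours. Total RNA was reverse-transcribed and reporter cDNA amplified, fluorescently labeled and sized by capillary electrophoresis. Activity was fitted bidirectionally relative to DMSO.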
# [12] = ATG_Sox_CIS: Attagene CIS-FACTORIAL HepG2 Assay for human SRY-box transcription factor (SOX) (AID 2282960); settings: HepG2 Attagene cis-factorial SOX reporter, mRNA; actives raise or lower the signal
# Summary of the method: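 Transient MRTU transfection of HepG2; 24 h compound incubation; TriZol RNA, oligo(dT) RT, PCR, 6-FAM primer extension, HpaI cut, CE. Bidirectional fit, DMSO = baseline.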
# [13] = target: Transcription factor Sp1 (Homo sapiens) (UniProt P08047); assay: ATG_Sp1_CIS: Attagene CIS-FACTORIAL HepG2 Assay for human Specificity Protein 1 (Sp1) (AID 2282961); settings: HepG2 Sp1 cis-reporter transcription, actives raise or lower the signal
# Summary of the method: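 Endogenous Sp1 activity was gauged in human liver HepG2 cells bearing transfected reporter units under a cis-regulating promoter. After 24 h dosing, reporter mRNA was quantified by RT-PCR with capillary electrophoresis, and activity fitted bidirectionally versus DMSO.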
# [14] = ATG_SREBP_CIS: Attagene CIS-FACTORIAL HepG2 Assay for human Sterol Regulatory Element Binding (SREBP) (AID 2282962); settings: HepG2 Attagene cis-factorial SREBP reporter, mRNA; actives raise or lower the signal
# Summary of the method: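 HepG2 cells transiently transfected with multiplexed cis-promoter reporter units sensing endogenous transcription factors; reporter mRNA measured 24 h after dosing by RT-PCR, 6-FAM labeling, HpaI digestion and capillary electrophoresis. Bidirectional fit versus DMSO.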
# [15] = target: Signal transducer and activator of transcription 3 (Homo sapiens) (UniProt P40763); assay: ATG_STAT3_CIS: Attagene CIS-FACTORIAL HepG2 Assay for human Signal Transducer and Activator of Transcription 3 (STAT3) (AID 2282963); settings: HepG2, Attagene cis-factorial STAT3 reporter transcription; actives raise or lower the signal
# Summary of the method: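 After a 24 h compound incubation, total RNA from MRTU-transfected HepG2 cells was converted to cDNA and reporter sequences PCR-amplified, labelled and profiled by capillary electrophoresis. Gain and loss of signal were referenced to DMSO.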
# [16] = ATG_TA_CIS: Attagene CIS-FACTORIAL HepG2 Assay for human TA Basal Promoter (AID 2282964); settings: HepG2 Attagene CIS-factorial TA basal promoter reporter; actives raise or lower the signal
# Summary of the method: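 Steps: transfect HepG2 with MRTUs; dose 24 h; isolate RNA, DNase-treat, reverse-transcribe; PCR and FAM-label reporter cDNA; digest with HpaI 2h at 37 C; run capillary electrophoresis. Activity fitted both directions against DMSO.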
# [17] = ATG_TCF_b_cat_CIS: Attagene CIS-FACTORIAL HepG2 Assay for human T-Cell-Factor with beta-catenin (TCF/b-cat) (AID 2282965); settings: HepG2 TCF/beta-catenin cis-reporter transcription, actives raise or lower the signal
# Summary of the method: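 Measured: reporter mRNA in HepG2 transiently transfected with cis-promoter reporter units, 24 h after chemical addition. Fitting was bidirectional, DMSO as negative control.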
# [18] = ATG_PXRE_CIS: Attagene CIS-FACTORIAL HepG2 Assay for human Pregnane X Receptor Element (PXRE) (AID 2282957); settings: HepG2 Attagene CIS-FACTORIAL PXRE reporter, mRNA; actives raise or lower the signal
# Summary of the method: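 Cells: HepG2, transiently transfected reporter units under cis promoter control. Exposure: 24 h. Detection: reporter mRNA via RT-PCR/CE fluorescence; bidirectional fitting, DMSO-referenced.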
# [19] = ATG_PPRE_CIS: Attagene CIS-FACTORIAL HepG2 Assay for human Peroxisome Proliferator-activated Response Element (PPRE) (AID 2282958); settings: HepG2 PPRE cis-element reporter, Attagene transcription factor profiling; actives raise or lower the signal
# Summary of the method: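 Cells are first transfected transiently with the multiplexed reporter library, then dosed for 24 h. Total RNA is reverse-transcribed, amplified, fluorescently end-labeled and HpaI-cut before capillary electrophoresis; activity is fitted bidirectionally against DMSO controls.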
# Transcription factor Sp1 (Homo sapiens), sequence (P08047 whole entry, looked up): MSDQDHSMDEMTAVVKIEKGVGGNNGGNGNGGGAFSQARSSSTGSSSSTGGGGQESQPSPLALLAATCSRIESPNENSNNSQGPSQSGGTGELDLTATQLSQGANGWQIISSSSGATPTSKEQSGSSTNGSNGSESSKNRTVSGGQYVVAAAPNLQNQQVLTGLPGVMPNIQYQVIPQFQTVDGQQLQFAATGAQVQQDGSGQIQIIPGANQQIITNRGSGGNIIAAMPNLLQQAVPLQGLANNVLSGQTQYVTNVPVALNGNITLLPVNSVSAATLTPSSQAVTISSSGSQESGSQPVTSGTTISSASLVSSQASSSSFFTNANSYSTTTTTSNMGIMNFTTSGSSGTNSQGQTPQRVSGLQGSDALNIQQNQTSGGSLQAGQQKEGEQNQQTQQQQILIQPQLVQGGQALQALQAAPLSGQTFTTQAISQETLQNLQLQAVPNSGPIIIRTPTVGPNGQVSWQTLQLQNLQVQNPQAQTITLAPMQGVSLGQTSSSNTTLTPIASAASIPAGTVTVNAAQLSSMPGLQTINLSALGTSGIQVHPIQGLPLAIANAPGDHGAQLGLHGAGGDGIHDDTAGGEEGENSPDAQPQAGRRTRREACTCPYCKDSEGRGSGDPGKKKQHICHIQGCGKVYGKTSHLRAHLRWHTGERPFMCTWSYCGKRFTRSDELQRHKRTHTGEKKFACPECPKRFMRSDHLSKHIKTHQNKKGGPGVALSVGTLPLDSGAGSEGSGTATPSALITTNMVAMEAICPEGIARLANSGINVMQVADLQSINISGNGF
# Signal transducer and activator of transcription 3 (Homo sapiens), sequence (P40763 whole entry, looked up): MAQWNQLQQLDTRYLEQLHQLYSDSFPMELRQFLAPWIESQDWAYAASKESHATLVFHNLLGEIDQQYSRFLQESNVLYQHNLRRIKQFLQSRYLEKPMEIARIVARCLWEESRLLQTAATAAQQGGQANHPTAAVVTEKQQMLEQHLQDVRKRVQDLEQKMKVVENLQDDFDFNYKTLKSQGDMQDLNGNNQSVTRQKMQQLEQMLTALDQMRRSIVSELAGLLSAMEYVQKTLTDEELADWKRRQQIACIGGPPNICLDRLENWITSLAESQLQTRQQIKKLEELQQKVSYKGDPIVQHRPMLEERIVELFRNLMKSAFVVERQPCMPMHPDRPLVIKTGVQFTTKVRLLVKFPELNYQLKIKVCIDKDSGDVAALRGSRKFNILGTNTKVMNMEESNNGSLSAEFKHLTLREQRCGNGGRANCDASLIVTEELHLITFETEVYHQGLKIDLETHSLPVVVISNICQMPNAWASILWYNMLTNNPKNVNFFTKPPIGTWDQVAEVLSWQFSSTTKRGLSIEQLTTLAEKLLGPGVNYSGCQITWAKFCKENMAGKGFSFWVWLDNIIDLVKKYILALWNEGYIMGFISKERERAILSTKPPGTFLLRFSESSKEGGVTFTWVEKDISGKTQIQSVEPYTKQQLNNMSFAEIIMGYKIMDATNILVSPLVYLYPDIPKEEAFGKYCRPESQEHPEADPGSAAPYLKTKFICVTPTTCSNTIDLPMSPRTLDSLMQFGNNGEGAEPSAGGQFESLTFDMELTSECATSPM
# Paired box protein Pax-6 (Homo sapiens), sequence (P26367 whole entry, looked up): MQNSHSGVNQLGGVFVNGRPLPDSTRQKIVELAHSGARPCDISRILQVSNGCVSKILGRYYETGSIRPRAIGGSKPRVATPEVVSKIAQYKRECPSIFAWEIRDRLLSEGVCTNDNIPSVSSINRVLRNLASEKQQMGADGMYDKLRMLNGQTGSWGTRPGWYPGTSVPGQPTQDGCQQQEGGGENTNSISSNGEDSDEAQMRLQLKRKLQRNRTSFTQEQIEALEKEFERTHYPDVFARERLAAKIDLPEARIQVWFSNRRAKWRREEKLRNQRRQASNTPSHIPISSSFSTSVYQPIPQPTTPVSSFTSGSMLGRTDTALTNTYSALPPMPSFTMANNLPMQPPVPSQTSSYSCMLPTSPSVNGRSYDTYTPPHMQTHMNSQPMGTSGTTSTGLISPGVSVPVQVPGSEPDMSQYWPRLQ
# Heat shock factor protein 1 (Homo sapiens), sequence (Q00613 whole entry, looked up, the tested form may be a part): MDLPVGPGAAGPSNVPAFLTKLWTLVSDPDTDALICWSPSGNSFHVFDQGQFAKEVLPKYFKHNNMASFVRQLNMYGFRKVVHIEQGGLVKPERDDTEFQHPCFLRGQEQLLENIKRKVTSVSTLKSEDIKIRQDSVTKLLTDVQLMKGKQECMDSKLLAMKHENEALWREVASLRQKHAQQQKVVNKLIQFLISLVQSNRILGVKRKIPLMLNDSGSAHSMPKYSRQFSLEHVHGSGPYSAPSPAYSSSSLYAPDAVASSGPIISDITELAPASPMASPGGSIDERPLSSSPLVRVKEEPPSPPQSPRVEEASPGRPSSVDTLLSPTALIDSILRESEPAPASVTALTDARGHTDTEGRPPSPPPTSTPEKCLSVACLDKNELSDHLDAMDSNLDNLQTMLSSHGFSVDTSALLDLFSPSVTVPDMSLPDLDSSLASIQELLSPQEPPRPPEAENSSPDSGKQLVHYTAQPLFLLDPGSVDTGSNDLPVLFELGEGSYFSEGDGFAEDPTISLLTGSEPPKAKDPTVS
# Hepatocyte nuclear factor 6 (Homo sapiens), sequence (Q9UBC0 whole entry, looked up): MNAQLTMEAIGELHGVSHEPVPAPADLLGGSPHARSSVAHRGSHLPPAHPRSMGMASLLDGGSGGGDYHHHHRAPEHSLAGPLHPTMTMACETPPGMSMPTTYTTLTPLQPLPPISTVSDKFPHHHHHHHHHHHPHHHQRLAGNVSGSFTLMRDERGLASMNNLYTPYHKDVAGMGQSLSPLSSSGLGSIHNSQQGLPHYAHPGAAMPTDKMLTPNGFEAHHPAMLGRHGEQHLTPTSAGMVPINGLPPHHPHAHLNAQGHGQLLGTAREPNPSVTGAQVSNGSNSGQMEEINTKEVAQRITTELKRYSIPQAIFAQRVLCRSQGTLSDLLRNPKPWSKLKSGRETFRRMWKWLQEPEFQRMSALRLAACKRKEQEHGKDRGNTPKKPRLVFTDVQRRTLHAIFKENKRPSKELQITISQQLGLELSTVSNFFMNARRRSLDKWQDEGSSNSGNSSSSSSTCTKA
# Hypoxia-inducible factor 1-alpha (Homo sapiens), sequence (Q16665 whole entry, looked up): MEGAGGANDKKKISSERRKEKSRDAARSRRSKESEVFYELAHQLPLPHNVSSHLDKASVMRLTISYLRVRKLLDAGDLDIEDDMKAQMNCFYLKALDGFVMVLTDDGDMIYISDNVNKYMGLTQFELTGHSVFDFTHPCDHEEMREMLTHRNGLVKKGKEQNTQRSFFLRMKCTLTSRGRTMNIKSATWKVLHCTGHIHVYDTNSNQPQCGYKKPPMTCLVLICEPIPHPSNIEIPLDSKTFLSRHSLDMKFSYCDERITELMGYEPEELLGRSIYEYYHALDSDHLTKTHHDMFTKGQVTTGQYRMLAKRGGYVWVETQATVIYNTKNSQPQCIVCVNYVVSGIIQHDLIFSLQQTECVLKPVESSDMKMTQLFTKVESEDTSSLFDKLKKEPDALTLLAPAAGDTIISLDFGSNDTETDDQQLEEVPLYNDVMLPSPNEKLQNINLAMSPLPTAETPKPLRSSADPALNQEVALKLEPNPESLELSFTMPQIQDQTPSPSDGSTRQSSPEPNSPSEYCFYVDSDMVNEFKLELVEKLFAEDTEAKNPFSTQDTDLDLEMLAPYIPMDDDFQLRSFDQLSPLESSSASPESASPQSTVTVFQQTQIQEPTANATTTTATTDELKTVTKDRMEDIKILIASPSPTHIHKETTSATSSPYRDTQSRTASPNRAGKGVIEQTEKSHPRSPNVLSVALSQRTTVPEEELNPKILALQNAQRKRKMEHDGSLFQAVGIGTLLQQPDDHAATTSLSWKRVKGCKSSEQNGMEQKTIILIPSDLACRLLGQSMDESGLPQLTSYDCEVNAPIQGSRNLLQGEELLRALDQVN
smiles,measurement,setting,value
Nc1cc([N+](=O)[O-])ccc1O,outcome,[1],inactive
same,outcome,[2],inactive
same,outcome,[3],inactive
same,outcome,[4],inactive
same,outcome,[5],inactive
same,outcome,[6],inactive
same,outcome,[7],inactive
same,outcome,[8],inactive
same,outcome,[9],inactive
same,outcome,[10],inactive
same,outcome,[11],inactive
same,outcome,[12],inactive
same,outcome,[13],inactive
same,outcome,[14],inactive
same,outcome,[15],inactive
same,outcome,[16],inactive
same,outcome,[17],inactive
CC(C)(COC(=O)c1ccccc1)COC(=O)c1ccccc1,outcome,[1],inactive
same,outcome,[2],inactive
same,outcome,[3],inactive
same,outcome,[4],inactive
same,AC50,[5],47.2 µM (active)
same,outcome,[6],inactive
same,outcome,[7],inactive
same,outcome,[8],inactive
same,outcome,[9],inactive
same,outcome,[10],inactive
same,AC50,[18],34.7 µM (active)
same,outcome,[19],inactive
same,outcome,[12],inactive
same,outcome,[13],inactive
same,outcome,[14],inactive
same,outcome,[15],inactive
same,outcome,[16],inactive
same,outcome,[17],inactive
CC(C)Oc1ccccc1O,outcome,[1],inactive
same,outcome,[2],inactive
same,outcome,[3],inactive
same,outcome,[4],inactive
same,outcome,[5],inactive
same,outcome,[6],inactive
same,outcome,[7],inactive
same,outcome,[8],inactive
same,outcome,[9],inactive
same,outcome,[10],inactive
same,AC50,[18],39.4 µM (active)
same,outcome,[19],inactive
same,outcome,[11],inactive
same,outcome,[12],inactive
same,outcome,[13],inactive
same,outcome,[14],inactive
same,outcome,[16],inactive
same,outcome,[17],inactive
O=[N+]([O-])c1cc(C(F)(F)F)ccc1Cl,outcome,[1],inactive
same,outcome,[2],inactive
same,outcome,[3],inactive
same,outcome,[4],inactive
same,outcome,[5],inactive
same,outcome,[6],inactive
same,outcome,[7],inactive
same,outcome,[8],inactive
same,outcome,[9],inactive
same,outcome,[10],inactive
same,AC50,[18],12.7 µM (active)
same,outcome,[11],inactive
same,outcome,[12],inactive
same,outcome,[13],inactive
same,outcome,[15],inactive
same,outcome,[16],inactive
same,outcome,[17],inactive
O=[N+]([O-])c1ccc(Nc2ccc(Nc3ccccc3)c(S(=O)(=O)O)c2)c([N+](=O)[O-])c1,outcome,[1],inactive
same,outcome,[2],inactive
same,outcome,[3],inactive
same,outcome,[4],inactive
same,outcome,[5],inactive
same,outcome,[6],inactive
same,AC50,[7],178 µM (active)
same,AC50,[8],100 µM (active)
same,outcome,[9],inactive
same,outcome,[10],inactive
same,AC50,[18],27 µM (active)
same,AC50,[19],49.2 µM (active)
same,outcome,[13],inactive
same,outcome,[14],inactive
same,outcome,[16],inactive
same,AC50,[17],134 µM (active)
CCCCCC(=O)OCCc1ccccc1,outcome,[1],inactive
same,outcome,[2],inactive
same,outcome,[3],inactive
same,outcome,[4],inactive
same,outcome,[5],inactive
same,outcome,[6],inactive
same,outcome,[7],inactive
same,outcome,[8],inactive
same,outcome,[9],inactive
same,outcome,[10],inactive
same,outcome,[18],inactive
same,outcome,[11],inactive
same,outcome,[12],inactive
same,outcome,[13],inactive
same,outcome,[14],inactive
same,outcome,[15],inactive
same,outcome,[16],inactive
same,outcome,[17],inactive
Clc1ccc2c(c1)C(N1CCNCC1)=Nc1ccccc1O2,outcome,[1],inactive
same,outcome,[2],inactive
same,AC50,[3],52.4 µM (active)
same,outcome,[4],inactive
same,outcome,[5],inactive
same,outcome,[6],inactive
same,AC50,[7],52.1 µM (active)
same,AC50,[8],34.2 µM (active)
same,AC50,[10],41.1 µM (active)
same,outcome,[18],inactive
same,outcome,[19],inactive
same,outcome,[11],inactive
same,outcome,[12],inactive
same,outcome,[13],inactive
same,outcome,[14],inactive
same,outcome,[16],inactive
same,outcome,[17],inactive
CCOc1ccccc1OCC,outcome,[1],inactive
same,outcome,[2],inactive
same,outcome,[3],inactive
same,outcome,[4],inactive
same,outcome,[5],inactive
same,outcome,[6],inactive
same,outcome,[7],inactive
same,outcome,[8],inactive
same,outcome,[10],inactive
same,AC50,[18],24.9 µM (active)
same,outcome,[19],inactive
same,outcome,[11],inactive
same,outcome,[12],inactive
same,outcome,[13],inactive
same,outcome,[14],inactive
same,outcome,[15],inactive
same,outcome,[16],inactive
same,outcome,[17],inactive
